# Reference: PubChem BioAssay (NCATS)
# “And” between values parts separate entries of the source, which are not always exact repeats. Equal entries are not always repeated. Records with an inconclusive call do not appear. Where a call stands in place of a potency, no number is given. The source made the active and inactive calls. Unless noted, calls follow the shape of the dose curve; as a rule, active = well fitted curve in the direction sought with a large enough effect; inconclusive = small, poorly fitted or top-dose-only effect, or another doubt; inactive = no such curve, though single readings can be large; an effect the other way counts as inactive or inconclusive.
# What was measured:
# [1] = Cellular Toxicity (caspase-3) HepG2 (AID 654);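 also: cells exposed to compound for 16 hours before reading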
# Outline: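 HepG2 cells (1500/well) in complete medium were treated with compounds for 16 hr at 37 °C. Caspase-3/7 activity was then read as luminescence from peptide-aminoluciferin cleavage. AC50 came from Hill fits, normalized to DMSO and 100 uM tamoxifen.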
# [2] = Cellular Toxicity (caspase-3) NIH 3T3 (AID 666)
# Outline: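 Mouse NIH 3T3 fibroblasts (1000 cells/well) were treated with compound for 16 hr at 37°C in complete medium; caspase-3/7 activity was read by Caspase-Glo luminescence. Normalized to DMSO and 100 uM tamoxifen; AC50 from Hill fits.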
# [3] = Cellular Toxicity (caspase-3) Renal Proximal Tubule (AID 667); conditions: renal proximal tubule cells; at 91.7 µM (top of the series), primary cells freshly taken from rat, solvent-only wells 0%, staurosporine 100% unless noted;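 also: cells exposed to compound for 16 hours at 37 °C before detection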
# Outline: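 Luminescent caspase 3/7 signal from peptide-aminoluciferin cleavage measures apoptosis in freshly isolated rat kidney proximal tubule cells after 16 h compound exposure. Concentration-response data are normalized to DMSO and 10 uM staurosporine, and AC50 values come from Hill equation fits.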
# [4] = MultiTox-Fluor Cytotoxicity Assay - LYMP1-002 - Live Cells (AID 955)
# Outline: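 Human lymphoblastoid LYMP1-002 cells, 2500/well in complete medium, rested 5 hr at 37 C, then exposed to compounds for 16 hr at 37 C. Live-cell protease cleavage of GF-AFC read by fluorescence (Ex/Em 405/510) after 60 min at room temperature; AC50 from Hill fits.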
# [5] = Cell Viability - LYMP2-013 (AID 970); also: nearly all actives have a fitted effect of over 55% in size
# Outline: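 Human lymphoblastoid cells, 2500/well, were preincubated 5 hr at 37 C, then treated with compounds for 24 hr at 37 C in complete medium. Intracellular ATP was read by CellTiter-Glo luminescence; AC50 from Hill-equation fits of concentration-response data.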
# [6] = Cell Viability - LYMP2-002 (AID 977);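 also: compound exposure lasted 24 h at 37 °C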
# Outline: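 Cytotoxicity is scored as concentration-dependent loss of cellular ATP in a human lymphoblastoid line after 24 hr compound treatment at 37 C. AC50 is obtained by modelling concentration-response data with the Hill equation.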
# [7] = target: Bile acid receptor (Homo sapiens) (UniProt Q96RI1); experiment: qHTS assay for small molecule antagonists of farnesoid X receptor signaling (AID 588526; calls by dose curve)
# Outline: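 Beta-lactamase reporter antagonist mode: HEK293T FXR-UAS-bla cells, titrated compound, CDCA stimulation, 16 h 37 C, CCF4 dye 2 h RT. Data normalized to CDCA 50 uM and DMSO; Hill-fit IC50.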
# [8] = target: Bile acid receptor (Homo sapiens) (UniProt Q96RI1); experiment: qHTS assay for small molecule agonists of farnesoid X receptor signaling (AID 588527; calls by dose curve); conditions: HEK293T FXR-UAS-bla, beta-lactamase ratio, 16 h; stronger effect = higher value
# Outline: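 Agonist-mode beta-lactamase reporter in GeneBLAzer FXR-UAS-bla HEK293T cells, titration up to 92 uM, 16 h exposure at 37 C, CCF4 fluorescence. Response scaled to DMSO (0%) and 100 uM chenodeoxycholic acid (100%), then Hill-fitted for EC50 and efficacy.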
# [9] = target: Glucocorticoid receptor (Homo sapiens) (UniProt P04150); experiment: qHTS assay for small molecule agonists of glucocorticoid receptor signaling (AID 588532; active = well fitted curve in the direction sought with a large enough effect in the signal ratio, with a control signal flat; the % refers to the signal ratio); conditions: HeLa MMTV-bla, beta-lactamase ratio, agonist, 18 h; stronger effect = higher value; percent of dexamethasone control, DMSO zero
# Outline: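 Agonist-mode qHTS: GRE-driven beta-lactamase in HeLa cells exposed 18 h to titrated compounds (up to 92 uM), then CCF4 ratio read after 2 h at RT; Hill-fitted EC50, efficacy relative to 0.1 uM dexamethasone.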
# [10] = qHTS assay for small molecule antagonists of peroxisome proliferator-activated receptor delta signaling (AID 588535); conditions: HEK293T PPARd-UAS-bla, beta-lactamase FRET ratio, 18 h; 460 nm channel;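 also: cells co-treated with a PPAR-delta agonist as stimulator during compound exposure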
# Outline: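 Cell-based beta-lactamase assay in antagonist mode: 4000 HEK293T PPAR-delta-UAS-bla cells per well, 5 hr preincubation then 18 hr compound incubation at 37 C. IC50 obtained by Hill equation fitting.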
# [11] = target: Peroxisome proliferator-activated receptor gamma (Homo sapiens) (UniProt P37231); experiment: qHTS assay for small molecule agonists of peroxisome proliferator-activated receptor gamma signaling (AID 588536; active = well fitted curve in the direction sought with a large enough effect in the signal ratio, with a control signal flat, not every such curve was filed as active; the % refers to the signal ratio)
# Outline: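 Ratiometric blue/green fluorescence (405 nm excitation; 460 and 530 nm emission) from CCF4-loaded HEK293 reporter cells serves as signal. Exposure to test compounds lasts 16 h at 37 C in medium containing 1% charcoal/dextran-treated serum.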
# [12] = target: Retinoic acid receptor RXR-alpha (Homo sapiens) (UniProt P19793); experiment: qHTS assay for small molecule agonists of retinoid X receptor alpha signaling (AID 588544; calls by dose curve)
# [13] = qHTS assay for small molecule activators of the nuclear factor-kappa B (NF-kB) signaling pathway (AID 651749; active = well fitted activation curve with a large enough effect in the signal ratio; the % refers to the signal ratio); conditions: NF-kB-bla ME-180 cells, beta-lactamase FRET ratio, 16 h; activation: stronger effect = higher value
# Outline: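 Stably transfected ME-180 line; NF-kB response element upstream of beta-lactamase. Treatment: compound or DMSO, 16 hr. Detection: fluorescent FRET substrate.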
# [14] = target: Tumor necrosis factor (Homo sapiens) (UniProt P01375); experiment: qHTS assay to identify small molecules that stimulate Tumor Necrosis Factor-alpha (TNF-alpha) secretion (AID 651757; active = well fitted curve in the direction sought with a large enough effect in the signal ratio; the % refers to the signal ratio)
# Outline: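 THP-1 cells were exposed to compounds for 17 hrs at 37 C, after which secreted TNF-alpha was measured by homogeneous HTRF (TR-FRET) using cryptate- and XL665-labeled anti-TNF-alpha antibodies, read after 3 hr at room temperature.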
# [15] = Cell Viability - LYMP2-004 (AID 966); also: nearly all actives have a fitted effect of over 65% in size
# Outline: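 Human lymphoblastoid cells (2500/well) in complete medium were treated with compounds for 24 hr at 37 C, then intracellular ATP was measured by CellTiter-Glo luminescence. AC50 values came from Hill-equation fits of concentration-response data.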
# [16] = Cell Viability - LYMP2-021 (AID 974);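 also: compound exposure lasts 24 hours at 37 °C; nearly all actives have a fitted effect of over 55% in size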
# Outline: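 Human lymphoblastoid cells (2500/well) were preincubated 5 hr at 37 C, then exposed to compounds for 24 hr at 37 C in complete medium. Intracellular ATP was read by CellTiter-Glo luminescence; AC50 came from Hill-equation fits of concentration-response data.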
# [17] = Cell Viability - LYMP2-024 (AID 988); also: nearly all actives have a fitted effect of over 60% in size
# Outline: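 Human lymphoblastoid cells (2500/well) in complete medium were preincubated 5 hr at 37 C, then exposed to compounds for 24 hr at 37 C. Intracellular ATP was read by CellTiter-Glo luminescence; AC50 from Hill-equation fits of concentration-response data.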
# [18] = target: Peroxisome proliferator-activated receptor gamma (Homo sapiens) (UniProt P37231); experiment: qHTS assay for small molecule antagonists of peroxisome proliferator-activated receptor gamma signaling (AID 588537; active = well fitted inhibition curve with a large enough effect in the signal ratio, with a control signal flat, not every such curve was filed as active; the % refers to the signal ratio;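 also: reporter cells co-stimulated with 50 nM rosiglitazone agonist during compound treatment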)
# Outline: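 Inhibitors of agonist-stimulated UAS-bla reporter activity were sought in HEK293 cells; rosiglitazone (50 nM) defined full signal and DMSO baseline. Curves fitted to Hill model gave IC50 and efficacy.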
# [19] = qHTS assay for small molecule agonists of the antioxidant response element (ARE) signaling pathway (AID 651741; active = well fitted activation curve with a large enough effect in the signal ratio; the % refers to the signal ratio; also: potency is read from the fitted curve at half-maximal effect)
# Outline: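 Seeding 2,000 ARE-bla HepG2 cells per well preceded a 5 h incubation at 37 C/5% CO2 and a 16 h compound exposure at 37 C. Beta-lactamase reporter activity was then quantified by fluorescence after 2 h with LiveBLAzer B/G FRET substrate.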
# [20] = target: Thyroid hormone receptor beta (Homo sapiens) (UniProt P10828); experiment: qHTS assay for small molecule agonists of thyroid hormone receptor beta signaling (AID 588545; calls by dose curve)
# Outline: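 Agonist activity was read as beta-lactamase CCF4 fluorescence (405 ex, 460/530 em), scaled between DMSO (0%) and 10 nM T3 (100%), then Hill-fitted for EC50 and efficacy. HEK 293 TR-UAS-bla cells in 2% charcoal/dextran FBS medium were exposed 18 h at 37 C.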
# Chain of Glucocorticoid receptor (Homo sapiens) (P04150 whole entry, looked up): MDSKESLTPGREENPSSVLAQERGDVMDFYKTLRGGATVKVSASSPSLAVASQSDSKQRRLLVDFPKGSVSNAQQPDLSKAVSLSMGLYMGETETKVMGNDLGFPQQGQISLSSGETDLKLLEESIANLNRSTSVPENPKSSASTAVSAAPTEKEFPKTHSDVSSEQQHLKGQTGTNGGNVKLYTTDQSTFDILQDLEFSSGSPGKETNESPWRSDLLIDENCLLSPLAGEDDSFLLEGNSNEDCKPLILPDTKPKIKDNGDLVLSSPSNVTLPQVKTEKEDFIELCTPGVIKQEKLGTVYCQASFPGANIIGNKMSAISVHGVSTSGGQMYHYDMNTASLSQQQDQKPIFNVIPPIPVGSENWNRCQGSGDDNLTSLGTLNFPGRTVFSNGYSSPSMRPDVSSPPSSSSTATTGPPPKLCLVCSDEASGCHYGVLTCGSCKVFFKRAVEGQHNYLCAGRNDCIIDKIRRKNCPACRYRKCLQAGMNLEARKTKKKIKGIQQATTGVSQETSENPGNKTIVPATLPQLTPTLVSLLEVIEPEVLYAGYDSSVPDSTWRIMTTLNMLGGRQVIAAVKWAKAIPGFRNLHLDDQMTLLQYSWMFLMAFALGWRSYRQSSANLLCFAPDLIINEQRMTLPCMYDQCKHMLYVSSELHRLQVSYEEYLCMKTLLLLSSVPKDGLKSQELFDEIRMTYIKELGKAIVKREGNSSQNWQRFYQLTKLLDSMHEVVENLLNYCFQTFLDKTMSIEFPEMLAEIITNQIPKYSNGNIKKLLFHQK
# Chain of Tumor necrosis factor (Homo sapiens) (P01375 whole entry, looked up): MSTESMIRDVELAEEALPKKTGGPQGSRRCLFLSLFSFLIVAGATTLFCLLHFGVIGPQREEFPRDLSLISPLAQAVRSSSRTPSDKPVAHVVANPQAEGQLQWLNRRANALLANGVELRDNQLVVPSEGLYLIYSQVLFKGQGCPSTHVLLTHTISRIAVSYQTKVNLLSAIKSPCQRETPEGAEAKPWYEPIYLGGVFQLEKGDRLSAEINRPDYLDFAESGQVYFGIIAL
# Chain of Peroxisome proliferator-activated receptor gamma (Homo sapiens) (P37231 whole entry, looked up): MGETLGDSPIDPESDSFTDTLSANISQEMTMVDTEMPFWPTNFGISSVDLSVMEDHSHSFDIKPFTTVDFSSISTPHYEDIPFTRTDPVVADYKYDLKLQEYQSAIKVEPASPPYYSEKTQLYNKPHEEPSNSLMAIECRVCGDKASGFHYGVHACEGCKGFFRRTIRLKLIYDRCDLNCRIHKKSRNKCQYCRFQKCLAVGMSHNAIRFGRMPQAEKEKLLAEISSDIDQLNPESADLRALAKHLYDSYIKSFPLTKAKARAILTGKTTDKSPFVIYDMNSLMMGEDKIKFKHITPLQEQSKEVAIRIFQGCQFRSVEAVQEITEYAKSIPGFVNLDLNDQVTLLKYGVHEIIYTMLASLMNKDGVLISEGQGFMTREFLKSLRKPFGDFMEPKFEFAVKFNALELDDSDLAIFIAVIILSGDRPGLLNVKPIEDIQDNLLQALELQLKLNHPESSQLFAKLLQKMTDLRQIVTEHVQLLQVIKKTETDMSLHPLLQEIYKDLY
# Chain of Bile acid receptor (Homo sapiens) (Q96RI1 whole entry, looked up): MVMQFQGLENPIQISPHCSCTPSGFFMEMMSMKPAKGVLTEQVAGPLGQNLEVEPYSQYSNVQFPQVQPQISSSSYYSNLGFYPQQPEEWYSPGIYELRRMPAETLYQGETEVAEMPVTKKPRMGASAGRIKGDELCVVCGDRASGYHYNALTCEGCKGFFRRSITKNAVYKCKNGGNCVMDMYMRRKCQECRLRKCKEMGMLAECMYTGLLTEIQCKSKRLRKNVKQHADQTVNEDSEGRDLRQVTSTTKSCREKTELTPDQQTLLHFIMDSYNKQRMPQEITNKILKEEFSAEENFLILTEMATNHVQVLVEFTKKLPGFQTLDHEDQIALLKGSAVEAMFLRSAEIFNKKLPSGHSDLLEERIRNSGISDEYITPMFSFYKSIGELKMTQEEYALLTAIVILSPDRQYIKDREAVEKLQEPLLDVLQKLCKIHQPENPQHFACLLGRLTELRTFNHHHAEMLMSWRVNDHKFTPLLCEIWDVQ
# Chain of Retinoic acid receptor RXR-alpha (Homo sapiens) (P19793 whole entry, looked up): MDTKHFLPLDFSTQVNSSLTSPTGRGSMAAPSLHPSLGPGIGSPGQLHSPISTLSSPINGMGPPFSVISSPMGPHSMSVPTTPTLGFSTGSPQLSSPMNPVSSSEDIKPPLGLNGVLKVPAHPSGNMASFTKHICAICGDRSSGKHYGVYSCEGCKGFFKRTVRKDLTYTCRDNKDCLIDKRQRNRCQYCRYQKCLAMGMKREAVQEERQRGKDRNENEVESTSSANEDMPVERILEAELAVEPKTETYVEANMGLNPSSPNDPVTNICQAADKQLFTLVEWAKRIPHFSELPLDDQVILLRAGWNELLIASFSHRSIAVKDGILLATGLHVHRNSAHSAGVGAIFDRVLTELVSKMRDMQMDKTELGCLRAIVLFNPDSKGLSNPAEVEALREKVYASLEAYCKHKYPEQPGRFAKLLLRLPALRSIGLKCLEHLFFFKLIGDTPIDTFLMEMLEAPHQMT
# Chain of Thyroid hormone receptor beta (Homo sapiens) (P10828 whole entry, looked up): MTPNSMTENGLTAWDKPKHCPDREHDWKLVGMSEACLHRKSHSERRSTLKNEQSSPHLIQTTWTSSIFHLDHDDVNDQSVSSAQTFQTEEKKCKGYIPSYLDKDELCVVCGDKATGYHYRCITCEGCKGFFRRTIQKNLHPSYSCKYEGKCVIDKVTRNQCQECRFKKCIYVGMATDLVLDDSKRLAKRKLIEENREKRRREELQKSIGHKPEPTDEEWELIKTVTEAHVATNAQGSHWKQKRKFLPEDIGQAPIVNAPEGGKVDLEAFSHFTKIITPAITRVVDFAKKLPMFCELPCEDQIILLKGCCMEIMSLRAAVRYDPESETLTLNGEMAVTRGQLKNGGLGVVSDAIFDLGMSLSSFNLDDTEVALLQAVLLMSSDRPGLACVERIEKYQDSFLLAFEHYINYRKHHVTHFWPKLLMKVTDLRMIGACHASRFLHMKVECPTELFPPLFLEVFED
Compound,outcome [1],outcome [2],caspase-3 activation [3],outcome [4],Potency [5],Potency [6],outcome [7],activation [8],activation [9],max response [10],outcome [11],Potency [12],activation [13],outcome [14],Potency [15],Potency [16],Potency [17],Potency [18],Potency [19],outcome [20]
Cc1cccc(C#N)c1,inactive,inactive,10.9% (inactive),inactive,inactive,inactive,inactive,-2.16% (inactive),-3.56% (inactive),57%,inactive,inactive,0.885% (inactive),inactive,,,,,,
CCCCOCCOP(=O)(OCCOCCCC)OCCOCCCC,inactive,inactive,-4.16% [at 91.7 µM] (inactive),inactive,,,,,,25%,,inactive,-1.15% (inactive) and -0.483% (inactive),,inactive,inactive,inactive,inactive,,
Clc1nc(Cl)nc(Cl)n1,inactive,inactive,1.34% (inactive),,,,,,,-3.59% and 8.32%,inactive,,0.499% (inactive) and 0.444% (inactive),inactive,,inactive,inactive,,inactive,
CC(=O)[O-].CC(=O)[O-].O.O.O.[Pb+2],inactive,inactive,,inactive,inactive,,,,,,,,,inactive,,,inactive,,33.5 µM (active) and 37.6 µM (active),
CC(C)(C)C(=O)C(Oc1ccc(Cl)cc1)n1cncn1 (configuration not stated),,,,,,,,,,-36.1% and 32.9%,,inactive,-2.3% (inactive) and -1.59% (inactive),,,,,inactive,inactive,
CCCC(=O)Cl,,,6.16% (inactive),,inactive,inactive,inactive,0.327% (inactive),,,inactive,,-0.622% (inactive),,inactive,,inactive,inactive,,
Nc1ccc(Br)cc1,,inactive,-0.502% (inactive),inactive,,inactive,inactive,0.791% (inactive),,,,inactive,-0.0985% (inactive),inactive,inactive,,inactive,,,
CCCSC(=O)Cl,inactive,inactive,5.81% (inactive),inactive,,,inactive,0.0371% (inactive),2.44% (inactive),,inactive,,-0.498% (inactive),inactive,,inactive,,,inactive,inactive
C=C(C)C#N,inactive,,7.27% (inactive),,,inactive,inactive,0.805% (inactive) and -0.908% (inactive),,,,inactive,,,,,,,,inactive
O=C(Cl)C(Cl)(Cl)Cl,inactive,inactive,,inactive,inactive,,inactive,-1.96% (inactive),,6.34%,inactive,,-1.07% (inactive),,,,,,inactive,inactive
Cc1ccc([N+](=O)[O-])cc1C,inactive,,-2.52% (inactive),,inactive,inactive,inactive,-0.387% (inactive) and 0.526% (inactive),,-1.38%,inactive,inactive,0.21% (inactive) and 0.188% (inactive),inactive,,inactive,,inactive,inactive,inactive
C1CCC2CCCCC2C1 (configuration not stated),inactive,inactive,-7.58% (inactive),inactive,,inactive,inactive,-3.01% (inactive),11.1% (inactive),-10.8%,,,,inactive,inactive,inactive,inactive,inactive,,inactive
CC(Cl)Cl,,inactive,-1.5% (inactive),inactive,inactive,inactive,inactive,-0.0258% (inactive),-9.28% (inactive),2.53%,inactive,,3.47% (inactive),,inactive,,,,inactive,
